Consider 8 compounds from PubChem BioAssay (NCI).

The structures appear in SMILES notation. About 83,000 compounds went through this panel and 20% of them were active in at least one assay; those are over-represented in the sample as a whole.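 Values shown are percent growth following 48 h exposure of cells in 96-well plates to a single concentration of compound; below 10 was considered active.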 Unmarked numbers belong to inactive results. Activity calls are given as the source filed them.

Test systems include DU-145 prostate; K-562 leukemia; MALME-3M melanoma; MDA-MB-231 breast; RXF 393 renal; SF-268 CNS; SF-295 CNS; SF-539 CNS; UACC-257 melanoma; M14 melanoma; HCT-15 colon; HT29 colon; SNB-75 CNS; SNB-19 CNS; U251 CNS; PC-3 prostate; SK-MEL-5 melanoma; UACC-62 melanoma; LOX IMVI melanoma; SK-MEL-28 melanoma.
Common to all, as to assay: NCI-60 one-dose screen, 48 h (100 = growth as untreated, 0 = no growth, -100 = all killed)
What all share (conditions): 10 µM unless noted

Consider `Cn1cc(-c2cc(N)n3nc(-c4c[nH]c5ccc(F)cc45)cc3n2)c2cc(Br)cnc21`, for which the growth in the assay on DU-145 prostate was 69.9%; in the assay on K-562 leukemia, -69% (active); with MALME-3M melanoma, 75.6%; in the assay on MDA-MB-231 breast it was 13.2%; in the assay with RXF 393 renal it was 11.7%; with SF-268 CNS it was 89.3%. The growth with SF-295 CNS was 69.6%; with SF-539 CNS, 52.8%; with UACC-257 melanoma, 84.6%; in the assay with M14 melanoma, 55.4%; in the assay on HCT-15 colon, -11.7% (active); in the assay with HT29 colon, 25.8%. Also, the growth with SNB-75 CNS is 134%; in the assay with SNB-19 CNS, 98.3%; with U251 CNS, 22.4%; in the assay with PC-3 prostate it was 53.8%; in the assay on SK-MEL-5 melanoma, 78.8%; in the assay with UACC-62 melanoma, 73.7%. Moreover, the figures for the growth in the assay with LOX IMVI melanoma and in the assay with SK-MEL-28 melanoma were -56.8% (active) and 80%, respectively.

Regarding `COc1cc(CNC(=O)[C@]23CCC(C)(C)CC2C2=CCC4[C@@]5(C)CCC(OC(C)=O)C(C)(C)C5CC[C@@]4(C)[C@]2(C)CC3)ccc1OCc1cn(-c2ccc(Cl)cc2Cl)nn1` (stereo not given in full), the growth with DU-145 prostate was 116%; in the assay with K-562 leukemia, 85.5%; in the assay on MALME-3M melanoma, 99%; in the assay on MDA-MB-231 breast it was 88.8%; with RXF 393 renal, 116%; in the assay on SF-268 CNS it was 110%. Besides, the growth is 100% in the assay with SF-295 CNS; 101% in the assay with SF-539 CNS; 88.6% in the assay with UACC-257 melanoma; 98.2% in the assay on M14 melanoma; 111% with HCT-15 colon; 98% in the assay on HT29 colon. Moreover, the growth in the assay on SNB-75 CNS was 118%; in the assay on SNB-19 CNS, 89.8%; in the assay on U251 CNS, 104%; in the assay with PC-3 prostate, 98.3%; with SK-MEL-5 melanoma it was 103%; in the assay with UACC-62 melanoma it was 81.4%. Further, the growth in the assay on LOX IMVI melanoma was 98.3%; in the assay with SK-MEL-28 melanoma, 117%.

Regarding `Oc1ccc(F)c(Nc2nc(SCCN3CCOCC3)nc3c2cnn3CC(Cl)c2ccc(Br)cc2)c1` (stereo not given), the growth with DU-145 prostate was 34%; with K-562 leukemia, -3.32% (active); in the assay on MALME-3M melanoma, 1.03% (active); in the assay with MDA-MB-231 breast, -17.6% (active); in the assay with RXF 393 renal it was -48.4% (active); with SF-268 CNS, 24.1%. The growth in the assay with SF-295 CNS was 2.35% (active); in the assay on SF-539 CNS, 17.3%; with UACC-257 melanoma, 14.4%; in the assay on M14 melanoma it was 18.8%; in the assay with HCT-15 colon, 1.07% (active); in the assay with HT29 colon it was 8.07% (active). Besides, the growth is 15.2% in the assay with SNB-75 CNS; 46.1% in the assay with SNB-19 CNS; 21.9% in the assay on U251 CNS; 7.79% (active) with PC-3 prostate; 18.1% with SK-MEL-5 melanoma; 20.8% with UACC-62 melanoma. The growth in the assay with LOX IMVI melanoma was -17.8% (active); with SK-MEL-28 melanoma, 21%.

Regarding `COc1ccc(NC(=O)N/N=C/c2c[nH]c3ccccc23)cc1`, the growth in the assay on DU-145 prostate is 27.6%; in the assay with K-562 leukemia, 17.8%; in the assay with MALME-3M melanoma, 61.9%; in the assay on MDA-MB-231 breast, 44.7%; with RXF 393 renal it was 20.2%; in the assay on SF-268 CNS it was 55.7%. Further, the growth in the assay with SF-295 CNS was 16.4%; with SF-539 CNS it was -13.6% (active); in the assay on UACC-257 melanoma, 72.9%; in the assay with M14 melanoma, 29.7%; in the assay with HCT-15 colon, 26.2%; with HT29 colon, 2.49% (active). Besides, the growth with SNB-75 CNS is 19.6%; with SNB-19 CNS, 47.3%; in the assay with U251 CNS, 28.3%; in the assay on PC-3 prostate, 48.7%; with SK-MEL-5 melanoma it was 20.5%; in the assay with UACC-62 melanoma, 25.5%. The results for the growth in the assay on LOX IMVI melanoma and with SK-MEL-28 melanoma were 28% and 67.9%, respectively.

Take `C=CCn1c(O)c(N=Nc2nc(-c3cc4ccccc4oc3=O)cs2)c2ccccc21`: the growth in the assay with DU-145 prostate is 74.1%; with K-562 leukemia, 107%; in the assay with MALME-3M melanoma, 104%; in the assay on MDA-MB-231 breast it was -24.9% (active); in the assay on RXF 393 renal, -4.94% (active); in the assay on SF-268 CNS, 42.1%. Further, the growth is 54.6% with SF-295 CNS; 83.7% in the assay with SF-539 CNS; 101% in the assay with UACC-257 melanoma; 70.9% with M14 melanoma; 98.4% in the assay on HCT-15 colon; 17.2% in the assay with HT29 colon. The growth with SNB-75 CNS was -25% (active); in the assay on SNB-19 CNS it was 38.7%; in the assay on U251 CNS, 13.3%; in the assay with PC-3 prostate, 56.4%; with SK-MEL-5 melanoma, 33.3%; in the assay with UACC-62 melanoma, 52.6%. The growth in the assay on LOX IMVI melanoma was 70.1%; in the assay with SK-MEL-28 melanoma, 49.8%.

As for `CN(C(=O)CN1C(=O)/C(=C/c2ccco2)SC1=S)C1CCS(=O)(=O)C1` (stereo not given), the growth in the assay with DU-145 prostate was 103%; in the assay with K-562 leukemia it was 85.1%; with MALME-3M melanoma, 97.1%; in the assay with MDA-MB-231 breast, 108%; in the assay on RXF 393 renal it was 108%; with SF-268 CNS it was 93.9%. The growth with SF-295 CNS was 104%; in the assay with SF-539 CNS, 104%; with UACC-257 melanoma it was 96.4%; with M14 melanoma it was 94.6%; in the assay on HCT-15 colon, 87.5%; in the assay with HT29 colon, 99.5%. The growth in the assay on SNB-75 CNS was 89%; in the assay with SNB-19 CNS it was 95.7%; in the assay on U251 CNS it was 102%; in the assay on PC-3 prostate, 102%; in the assay with SK-MEL-5 melanoma, 98.5%; in the assay with UACC-62 melanoma it was 90%. The growth with LOX IMVI melanoma was 91.6%; with SK-MEL-28 melanoma it was 105%.

Regarding `CCN1C(=O)N(CC)C2NNC(Sc3c(C(=O)O)c4ccccc4n(CCC(C)C)c3=O)=NC21` (stereo not given), the growth in the assay with DU-145 prostate is 17.7%; in the assay with K-562 leukemia it was 6.37% (active); in the assay with MALME-3M melanoma, 46.5%; with MDA-MB-231 breast, 10.9%; in the assay on RXF 393 renal it was -1.23% (active); in the assay on SF-268 CNS it was 49.3%. Besides, the growth was -16.5% (active) in the assay with SF-295 CNS; -53.4% (active) in the assay on SF-539 CNS; 40% in the assay with UACC-257 melanoma; 12.1% with M14 melanoma; 2.84% (active) with HCT-15 colon; -30% (active) in the assay with HT29 colon. Moreover, the growth in the assay on SNB-75 CNS is 26.1%; in the assay with SNB-19 CNS, 15.5%; in the assay on U251 CNS, 2.04% (active); in the assay on PC-3 prostate, 26.1%; in the assay with SK-MEL-5 melanoma, 3.73% (active); in the assay with UACC-62 melanoma it was 17.9%. Moreover, the results for the growth in the assay on LOX IMVI melanoma and in the assay with SK-MEL-28 melanoma were -41.7% (active) and 45.5%, respectively.

Regarding `O=C(Nc1ccc(Br)cc1)Nc1ccc(-c2ccc3c(c2)NC(=O)/C3=C\c2ccc[nH]2)cc1`, the growth with DU-145 prostate is 27.9%; with K-562 leukemia, 18.6%; in the assay with MALME-3M melanoma, 61.6%; in the assay with MDA-MB-231 breast, 66.3%; in the assay with RXF 393 renal, 25.3%; in the assay with SF-268 CNS, 40.3%. For the same compound, the growth in the assay with SF-295 CNS is 22.9%; in the assay with SF-539 CNS, 26.5%; with UACC-257 melanoma, 75.4%; with M14 melanoma, 32.3%; with HCT-15 colon, 42.8%; in the assay with HT29 colon, 23.1%. Also, the growth in the assay on SNB-75 CNS was 59.2%; in the assay on SNB-19 CNS, 75.2%; in the assay on U251 CNS, 39.5%; with PC-3 prostate it was 52.6%; with SK-MEL-5 melanoma it was 33.1%; in the assay on UACC-62 melanoma it was 24.7%. The growth is 25.6% in the assay on LOX IMVI melanoma and 57.5% in the assay with SK-MEL-28 melanoma.
